Source: PubChem BioAssay (EPA / NIEHS)
“And” between values parts separate entries of the source, which are not always exact repeats. Identical values can stand only once. Inconclusive results are not listed. The source made the active and inactive calls. The calls were made as follows: active = hit-call score of the fitted dose curve at least 0.9, where 1 is the maximum; inconclusive = response in the unintended direction; inactive = score below 0.9.

What was measured:
[1] = ACEA_ER_AUC_viability: ACEA Biosciences xCELLigence Real-Time Cell Analysis on Estrogen Receptor Agonism for Viability (AID 2283782);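 also: continuous compound exposure with impedance area under curve over 80 h; hit means loss of impedance signal meaning reduced cell growth or viability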
Method in brief: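 T-47D human breast cells in phenol red-free RPMI1640 with 10% charcoal-stripped FBS were dosed with an 8-point 1:4 dilution series from 100 uM top final concentration, in duplicate. Impedance-based growth was followed for 80 h; AUC analysed versus DMSO.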

[2] = test system: frog Estrogen Receptor (ESR1), gene 398734; experiment: ATG_frER1_XSP1: Attagene TRANS-FACTORIAL Multi-Species (XSP1) HepG2 Assay for frog Estrogen Receptor (ESR1) (AID 2283777)
Method in brief: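 Read-out: fluorescent reporter mRNA via RT-PCR, HpaI digestion and capillary electrophoresis, after 24 h chemical exposure of transiently transfected human HepG2 cells expressing exogenous NR-Gal4 chimeras. DMSO served as baseline for positive-direction fitting.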

[3] = test system: zebrafish Estrogen Receptor (ESR2A), gene 317734; experiment: ATG_zfER2a_XSP1: Attagene TRANS-FACTORIAL Multi-Species (XSP1) HepG2 Assay for zebrafish Estrogen Receptor (ESR2A) (AID 2283778)
Method in brief: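 HepG2 cells transiently transfected with multiplexed GAL4-UAS reporter units and chimeric NR-GAL4 receptors; 24 h compound exposure with 3 nM 6-alpha-fluorotestosterone present. Reporter mRNA quantified by RT-PCR and capillary electrophoresis, gain-of-signal fitted relative to DMSO.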

[4] = molecular target: chicken Estrogen Receptor (ESR1), ESR1 (gene 396099) (UniProt P06212); experiment: ATG_chERa_XSP1: Attagene TRANS-FACTORIAL Multi-Species (XSP1) HepG2 Assay for chicken Estrogen Receptor (ESR1) (AID 2283779)
Method in brief: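 HepG2 cells transiently transfected with multiplexed GAL4-UAS reporter units expressing chimeric NR-Gal4 proteins; 3 nM 6-alpha-fluorotestosterone present. Reporter mRNA measured 24 h after dosing by RT-PCR, FAM labelling, HpaI digest and capillary electrophoresis; gain of signal versus DMSO.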

[5] = test system: turtle Estrogen Receptor (ESR1), gene 101933533; experiment: ATG_trERa_XSP1: Attagene TRANS-FACTORIAL Multi-Species (XSP1) HepG2 Assay for turtle Estrogen Receptor (ESR1) (AID 2283781)
Method in brief: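 HepG2 cells transiently transfected with GAL4-UAS reporter units and chimeric NR-Gal4 constructs, dosed for 24 h with 3 nM 6-alpha-fluorotestosterone present. Reporter mRNA was quantified by RT-PCR, fluorescent labelling and capillary electrophoresis, with gain of signal fitted relative to DMSO.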

[6] = molecular target: Estrogen receptor beta (Homo sapiens) (UniProt Q92731); experiment: ATG_hERb_XSP1: Attagene TRANS-FACTORIAL Multi-Species (XSP1) HepG2 Assay for human Estrogen Receptor (ESR2) (AID 2283788)
Method in brief: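 Read-out: reporter mRNA induction by RT-PCR, HpaI digestion and capillary electrophoresis fluorescence, fitted in positive direction relative to DMSO baseline. Human liver HepG2 cells expressing ERβ-Gal4 fusion, dosed 24 h, medium containing 3 nM 6-alpha-fluorotestosterone.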

[7] = molecular target: GAL4 Transcription Factor (Internal Marker), GAL4 (gene 855828) (UniProt P04386); experiment: ATG_GAL4_XSP1: Attagene TRANS-FACTORIAL Multi-Species (XSP1) HepG2 Assay for GAL4 Transcription Factor (Internal Marker) (AID 2283789)
Method in brief: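 HepG2 cells transiently transfected with multiplexed GAL4-UAS reporter units were exposed for 24 h with 3 nM 6-alpha-fluorotestosterone present. Reporter mRNA was quantified by RT-PCR, FAM labelling, HpaI digestion and capillary electrophoresis; background-control readout, gain-of-signal versus DMSO.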

[8] = ATG_M_06_XSP1: Attagene TRANS-FACTORIAL Multi-Species (XSP1) HepG2 Assay for M06 Transcription Factor (Internal Marker) (AID 2283790)
Method in brief: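 Transfected HepG2 multi-reporter system treated 24 h in the presence of 3 nM 6-alpha-fluorotestosterone. The M06 internal marker transcript was quantified by RT-PCR with capillary electrophoresis as a background control, and gain of signal was scored versus DMSO.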

[9] = ATG_M_61_XSP1: Attagene TRANS-FACTORIAL Multi-Species (XSP1) HepG2 Assay for M61 Transcription Factor (Internal Marker) (AID 2283797)
Method in brief: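 HepG2 cells transiently transfected with multiplexed GAL4-driven reporter units, dosed 24 h with 3 nM 6-alpha-fluorotestosterone present. Reporter mRNA quantified by RT-PCR, 6-FAM labelling, HpaI digestion and capillary electrophoresis; internal-marker background control, gain of signal versus DMSO.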

[10] = molecular target: Peroxisome proliferator-activated receptor gamma (Homo sapiens) (UniProt P37231); experiment: ATG_hPPARg_XSP1: Attagene TRANS-FACTORIAL Multi-Species (XSP1) HepG2 Assay for human Peroxisome Proliferator-activated Receptor gamma (PPARg) (AID 2283800)
Method in brief: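 HepG2 cells transiently transfected with GAL4-UAS reporter units carrying chimeric NR-Gal4 proteins; 3 nM 6-alpha-fluorotestosterone present. After 24 h dosing, reporter mRNA quantified by RT-PCR and capillary electrophoresis; gain of signal relative to DMSO.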

[11] = molecular target: Nuclear receptor subfamily 1 group I member 2 (Mus musculus) (UniProt O54915); experiment: ATG_mPXR_XSP1: Attagene TRANS-FACTORIAL Multi-Species (XSP1) HepG2 Assay for mouse Pregnane X Receptor (PXR) (AID 2283803)
Method in brief: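 Transiently transfected HepG2 cells expressing a receptor-Gal4 chimera drive a GAL4-UAS reporter; 3 nM 6-alpha-fluorotestosterone included. Reporter mRNA read 24 h post-dose by RT-PCR and capillary electrophoresis; gain of signal relative to DMSO.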

[12] = molecular target: human Thyroid hormone Receptor alpha (TRa), THRA (gene 7067) (UniProt P10827); experiment: ATG_hTRa_XSP1: Attagene TRANS-FACTORIAL Multi-Species (XSP1) HepG2 Assay for human Thyroid hormone Receptor alpha (TRa) (AID 2283805)
Method in brief: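 HepG2 cells transiently transfected with GAL4-UAS reporter units expressing chimeric NR-Gal4 proteins, dosed 24 hours with 3 nM 6-alpha-fluorotestosterone present. Reporter mRNA measured by RT-PCR and capillary electrophoresis; gain of signal fitted versus DMSO.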

[13] = test system: turtle Thyroid Hormone Receptor, alpha (TRa), gene 101949057; experiment: ATG_trTRa_XSP1: Attagene TRANS-FACTORIAL Multi-Species (XSP1) HepG2 Assay for turtle Thyroid Hormone Receptor, alpha (TRa) (AID 2283806)
Method in brief: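 HepG2 cells transiently transfected with GAL4-UAS reporter units and chimeric receptor-Gal4 constructs, with 3 nM 6-alpha-fluorotestosterone present. Reporter mRNA was quantified 24 h after dosing by RT-PCR, 6-FAM labelling and capillary electrophoresis; gain of signal versus DMSO.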

[14] = molecular target: zebrafish Thyroid Hormone Receptor alpha (TRa), thraa (gene 30670) (UniProt Q98867); experiment: ATG_zfTRa_XSP1: Attagene TRANS-FACTORIAL Multi-Species (XSP1) HepG2 Assay for zebrafish Thyroid Hormone Receptor alpha (TRa) (AID 2283807)
Method in brief: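 HepG2 cells transiently transfected with GAL4-UAS reporter units including a zebrafish TRa–Gal4 chimera, dosed 24 h with 3 nM 6-alpha-fluorotestosterone present. Reporter mRNA quantified by RT-PCR and capillary electrophoresis; gain versus DMSO.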

[15] = molecular target: human Thyroid hormone Receptor beta (TRb), THRB (gene 7068) (UniProt P10828); experiment: ATG_hTRb_XSP1: Attagene TRANS-FACTORIAL Multi-Species (XSP1) HepG2 Assay for human Thyroid hormone Receptor beta (TRb) (AID 2283808)
Method in brief: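 HepG2 cells transiently transfected with reporter units driving GAL4-UAS reporters for chimeric NR-Gal4 proteins; 24 h chemical exposure with 3 nM 6-alpha-fluorotestosterone present. Reporter mRNA quantified by RT-PCR and capillary electrophoresis, gain of signal versus DMSO.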

[16] = molecular target: zebrafish Thyroid Hormone Receptor beta (TRb), thrb (gene 30607) (UniProt Q9PVE4); experiment: ATG_zfTRb_XSP1: Attagene TRANS-FACTORIAL Multi-Species (XSP1) HepG2 Assay for zebrafish Thyroid Hormone Receptor beta (TRb) (AID 2283809)
Method in brief: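 HepG2 cells transiently transfected with multiplexed GAL4-UAS reporter units expressing chimeric zebrafish TRb–Gal4. Dosed 24 h with 3 nM 6-alpha-fluorotestosterone present; reporter mRNA measured by RT-PCR, HpaI digestion and capillary electrophoresis; gain of signal versus DMSO.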

[17] = ATG_XTT_Cytotoxicity_XSP1: Cytotoxicity Assessment in the Attagene TRANS-FACTORIAL Multi-Species (XSP1) HepG2 Assay (AID 2283810)
Method in brief: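 XTT viability readout taken at 24 hours post-dosing in HepG2 liver cells co-treated with 3 nM 6-alpha-fluorotestosterone. Signal loss relative to DMSO controls reflects cytotoxicity.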

Estrogen receptor beta (Homo sapiens), sequence (Q92731 whole entry, looked up, the tested form may be a part): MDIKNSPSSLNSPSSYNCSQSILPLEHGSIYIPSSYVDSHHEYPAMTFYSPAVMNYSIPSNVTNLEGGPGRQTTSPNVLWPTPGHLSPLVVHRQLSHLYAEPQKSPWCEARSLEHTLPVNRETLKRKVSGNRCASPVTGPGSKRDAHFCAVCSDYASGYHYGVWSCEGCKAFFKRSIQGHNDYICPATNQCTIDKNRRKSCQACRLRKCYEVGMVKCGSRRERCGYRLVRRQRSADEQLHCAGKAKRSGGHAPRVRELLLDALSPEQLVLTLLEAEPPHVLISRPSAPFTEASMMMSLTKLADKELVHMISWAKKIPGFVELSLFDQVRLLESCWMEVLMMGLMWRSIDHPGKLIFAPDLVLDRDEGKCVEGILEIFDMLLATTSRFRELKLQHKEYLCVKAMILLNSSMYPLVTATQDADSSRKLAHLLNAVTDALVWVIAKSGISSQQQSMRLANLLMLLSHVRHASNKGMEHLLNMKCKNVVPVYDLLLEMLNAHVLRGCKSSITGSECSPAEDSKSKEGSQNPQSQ
GAL4 Transcription Factor (Internal Marker), GAL4 (gene 855828), sequence (P04386 whole entry, looked up, the tested form may be a part): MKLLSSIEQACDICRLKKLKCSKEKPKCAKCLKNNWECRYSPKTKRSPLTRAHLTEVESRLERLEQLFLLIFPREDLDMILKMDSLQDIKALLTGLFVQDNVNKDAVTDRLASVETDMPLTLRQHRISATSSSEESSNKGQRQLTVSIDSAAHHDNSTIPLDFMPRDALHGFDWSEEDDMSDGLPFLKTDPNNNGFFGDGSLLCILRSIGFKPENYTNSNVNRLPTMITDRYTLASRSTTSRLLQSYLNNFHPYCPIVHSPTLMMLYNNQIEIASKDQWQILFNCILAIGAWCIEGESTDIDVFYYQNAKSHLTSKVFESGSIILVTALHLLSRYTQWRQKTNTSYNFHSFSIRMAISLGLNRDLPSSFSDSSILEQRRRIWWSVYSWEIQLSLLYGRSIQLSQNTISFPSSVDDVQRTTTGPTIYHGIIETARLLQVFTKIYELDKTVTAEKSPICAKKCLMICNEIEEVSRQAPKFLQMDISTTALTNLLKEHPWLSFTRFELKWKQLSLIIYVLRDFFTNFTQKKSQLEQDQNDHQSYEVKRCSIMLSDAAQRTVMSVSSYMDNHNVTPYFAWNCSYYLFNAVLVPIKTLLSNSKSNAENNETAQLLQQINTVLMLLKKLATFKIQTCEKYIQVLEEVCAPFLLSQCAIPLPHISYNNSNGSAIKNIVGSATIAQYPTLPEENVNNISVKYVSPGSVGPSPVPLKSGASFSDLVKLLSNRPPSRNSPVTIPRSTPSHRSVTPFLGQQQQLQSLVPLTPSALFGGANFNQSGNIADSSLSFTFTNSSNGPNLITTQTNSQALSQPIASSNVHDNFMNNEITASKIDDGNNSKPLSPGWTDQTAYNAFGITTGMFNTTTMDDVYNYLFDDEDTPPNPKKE
human Thyroid hormone Receptor beta (TRb), THRB (gene 7068), sequence (P10828 whole entry, looked up, the tested form may be a part): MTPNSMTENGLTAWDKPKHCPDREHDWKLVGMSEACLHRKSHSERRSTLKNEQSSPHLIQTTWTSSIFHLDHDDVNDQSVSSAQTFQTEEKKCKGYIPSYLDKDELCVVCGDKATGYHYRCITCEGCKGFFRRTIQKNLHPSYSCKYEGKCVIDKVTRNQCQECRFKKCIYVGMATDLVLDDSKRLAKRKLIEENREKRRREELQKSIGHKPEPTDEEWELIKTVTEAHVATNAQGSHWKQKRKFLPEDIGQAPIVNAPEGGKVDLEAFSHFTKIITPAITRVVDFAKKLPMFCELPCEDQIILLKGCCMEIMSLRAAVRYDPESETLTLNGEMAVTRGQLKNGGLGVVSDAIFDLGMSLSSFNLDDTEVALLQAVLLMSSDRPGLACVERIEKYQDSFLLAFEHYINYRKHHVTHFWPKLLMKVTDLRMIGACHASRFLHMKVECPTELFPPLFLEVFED
chicken Estrogen Receptor (ESR1), ESR1 (gene 396099), sequence (P06212 whole entry, looked up, the tested form may be a part): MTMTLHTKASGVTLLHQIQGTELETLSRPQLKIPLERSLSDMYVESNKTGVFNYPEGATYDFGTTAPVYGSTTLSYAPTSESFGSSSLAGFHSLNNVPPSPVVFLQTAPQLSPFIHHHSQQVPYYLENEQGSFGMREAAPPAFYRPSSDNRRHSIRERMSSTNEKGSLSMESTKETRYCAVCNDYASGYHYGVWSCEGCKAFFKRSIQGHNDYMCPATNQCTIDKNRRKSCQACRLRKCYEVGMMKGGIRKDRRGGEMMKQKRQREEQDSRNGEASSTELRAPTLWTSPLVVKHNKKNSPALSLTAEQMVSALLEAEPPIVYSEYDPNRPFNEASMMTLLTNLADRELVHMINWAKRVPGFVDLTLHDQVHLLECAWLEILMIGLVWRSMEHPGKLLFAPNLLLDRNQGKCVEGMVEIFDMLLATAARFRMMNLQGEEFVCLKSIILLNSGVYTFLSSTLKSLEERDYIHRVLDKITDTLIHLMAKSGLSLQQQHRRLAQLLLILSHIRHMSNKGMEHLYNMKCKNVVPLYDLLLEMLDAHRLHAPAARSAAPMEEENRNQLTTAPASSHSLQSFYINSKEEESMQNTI
human Thyroid hormone Receptor alpha (TRa), THRA (gene 7067), sequence (P10827 whole entry, looked up, the tested form may be a part): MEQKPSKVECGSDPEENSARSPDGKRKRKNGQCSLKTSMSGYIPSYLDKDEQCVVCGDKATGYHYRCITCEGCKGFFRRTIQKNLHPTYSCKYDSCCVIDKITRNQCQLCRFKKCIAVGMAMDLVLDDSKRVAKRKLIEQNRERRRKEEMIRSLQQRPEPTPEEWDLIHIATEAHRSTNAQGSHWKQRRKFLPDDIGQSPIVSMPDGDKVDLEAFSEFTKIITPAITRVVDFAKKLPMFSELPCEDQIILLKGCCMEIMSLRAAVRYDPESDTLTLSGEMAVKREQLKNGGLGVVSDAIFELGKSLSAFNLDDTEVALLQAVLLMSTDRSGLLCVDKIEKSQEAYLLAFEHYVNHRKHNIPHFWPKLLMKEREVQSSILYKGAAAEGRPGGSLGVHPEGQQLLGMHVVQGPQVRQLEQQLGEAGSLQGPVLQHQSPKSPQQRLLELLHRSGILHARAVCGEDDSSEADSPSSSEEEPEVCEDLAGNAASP
zebrafish Thyroid Hormone Receptor alpha (TRa), thraa (gene 30670), sequence (Q98867 whole entry, looked up, the tested form may be a part): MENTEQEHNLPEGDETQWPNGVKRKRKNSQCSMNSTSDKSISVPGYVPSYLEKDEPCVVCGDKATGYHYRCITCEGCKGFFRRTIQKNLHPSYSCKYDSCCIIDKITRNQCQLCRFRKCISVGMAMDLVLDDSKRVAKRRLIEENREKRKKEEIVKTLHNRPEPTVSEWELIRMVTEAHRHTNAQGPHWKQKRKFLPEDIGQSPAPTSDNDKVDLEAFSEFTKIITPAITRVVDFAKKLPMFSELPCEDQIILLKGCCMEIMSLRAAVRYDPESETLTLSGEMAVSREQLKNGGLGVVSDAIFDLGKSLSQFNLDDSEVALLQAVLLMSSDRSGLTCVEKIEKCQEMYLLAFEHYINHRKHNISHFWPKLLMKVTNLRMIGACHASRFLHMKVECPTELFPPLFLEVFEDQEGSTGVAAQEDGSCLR
zebrafish Thyroid Hormone Receptor beta (TRb), thrb (gene 30607), sequence (Q9PVE4 whole entry, looked up, the tested form may be a part): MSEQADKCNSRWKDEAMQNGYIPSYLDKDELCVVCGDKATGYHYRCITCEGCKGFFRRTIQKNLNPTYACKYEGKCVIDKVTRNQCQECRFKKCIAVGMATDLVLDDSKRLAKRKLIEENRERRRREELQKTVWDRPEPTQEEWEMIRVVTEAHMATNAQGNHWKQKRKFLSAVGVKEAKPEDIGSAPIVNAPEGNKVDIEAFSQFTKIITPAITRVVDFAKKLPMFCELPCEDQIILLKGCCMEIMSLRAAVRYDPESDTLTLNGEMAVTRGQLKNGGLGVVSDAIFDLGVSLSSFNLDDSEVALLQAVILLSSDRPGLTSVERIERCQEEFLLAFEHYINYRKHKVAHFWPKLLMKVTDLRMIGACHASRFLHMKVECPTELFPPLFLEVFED
Peroxisome proliferator-activated receptor gamma (Homo sapiens), sequence (P37231 whole entry, looked up, the tested form may be a part): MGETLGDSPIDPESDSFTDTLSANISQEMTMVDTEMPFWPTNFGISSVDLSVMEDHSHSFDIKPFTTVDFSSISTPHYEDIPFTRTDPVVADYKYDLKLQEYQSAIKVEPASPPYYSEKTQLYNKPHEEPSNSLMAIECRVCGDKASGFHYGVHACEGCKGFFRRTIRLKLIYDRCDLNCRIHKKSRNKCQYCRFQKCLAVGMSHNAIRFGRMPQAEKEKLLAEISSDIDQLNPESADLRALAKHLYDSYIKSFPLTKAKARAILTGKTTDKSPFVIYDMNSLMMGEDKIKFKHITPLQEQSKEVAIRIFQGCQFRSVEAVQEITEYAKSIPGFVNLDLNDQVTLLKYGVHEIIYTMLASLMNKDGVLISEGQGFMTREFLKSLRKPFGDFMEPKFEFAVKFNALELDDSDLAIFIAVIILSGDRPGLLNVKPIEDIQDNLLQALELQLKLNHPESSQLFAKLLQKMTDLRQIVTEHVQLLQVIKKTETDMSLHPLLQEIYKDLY
Nuclear receptor subfamily 1 group I member 2 (Mus musculus), sequence (O54915 whole entry, looked up, the tested form may be a part): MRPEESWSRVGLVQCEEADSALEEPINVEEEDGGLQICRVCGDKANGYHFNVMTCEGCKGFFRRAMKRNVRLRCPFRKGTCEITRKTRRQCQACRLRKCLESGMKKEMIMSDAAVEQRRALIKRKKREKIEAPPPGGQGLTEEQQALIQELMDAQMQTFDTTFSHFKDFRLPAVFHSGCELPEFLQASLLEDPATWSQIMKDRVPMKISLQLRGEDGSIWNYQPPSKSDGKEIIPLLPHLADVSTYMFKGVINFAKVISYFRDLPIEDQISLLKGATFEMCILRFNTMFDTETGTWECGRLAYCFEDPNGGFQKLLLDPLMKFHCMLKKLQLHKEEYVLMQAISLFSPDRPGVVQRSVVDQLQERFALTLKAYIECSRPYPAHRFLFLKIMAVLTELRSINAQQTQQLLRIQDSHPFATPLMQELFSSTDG

Question: For `Cc1ccc(S(=O)(=O)O)cc1`, which outcome [1] is on record?
Answer: inactive

Question: Which outcome [1] does the source give for `C=CC(=O)OCCC(F)(F)C(F)(F)C(F)(F)C(F)(F)C(F)(F)C(F)(F)C(F)(F)C(F)(F)F` here?
Answer: inactive

Question: With `O=S(=O)(O)c1ccccc1` as the compound, how does the outcome [1] read?
Answer: inactive

Question: Which AC50 [1] does the source give for `CN(C)c1ccc(C(=C2C=CC(=[N+](C)C)C=C2)c2ccccc2)cc1` here?
Answer: 3.16 µM (active) and 3.1 µM (active)

Question: For `C=CC(C)(CCC=C(C)C)OC(C)=O` (stereo not drawn), which outcome [1] is on record?
Answer: inactive

Question: For `CCCCCCCCCCCCOC(=O)c1cc(O)c(O)c(O)c1`, which AC50 [1] is on record?
Answer: 2.97 µM (active)

Question: For `CCCCCCCCCCCC[N+](C)(C)Cc1ccccc1`, which AC50 [1] is on record?
Answer: 3.05 µM (active) and 5.69 µM (active)

Question: With `Cc1cc(Cc2cc(C)cc(C(C)(C)C)c2O)c(O)c(C(C)(C)C)c1` as the compound, how does the AC50 [1] read?
Answer: 11.4 µM (active)

Question: Which outcome [1] does the source give for `CCO[Si](C)(C)OCC` here?
Answer: inactive

Question: With `COc1ccc(C#N)cc1` as the compound, how does the AC50 [1] read?
Answer: 50 µM (active)

Question: What does the source list for `C[C@]12CC[C@@H]3c4ccc(O)cc4CC[C@H]3[C@@H]1C[C@@H](O)[C@@H]2O`?
Answer: AC50 [2]: 0.0279 µM (active); AC50 [3]: 0.0157 µM (active); AC50 [4]: 0.0227 µM (active); AC50 [5]: 0.0172 µM (active); AC50 [6]: 0.0105 µM (active); outcome [7]: inactive; outcome [8]: inactive; outcome [9]: inactive; outcome [10]: inactive; outcome [11]: inactive; outcome [12]: inactive; outcome [13]: inactive; outcome [14]: inactive; outcome [15]: inactive; outcome [16]: inactive; outcome [17]: inactive

Question: Which AC50 [1] does the source give for `Cc1cncc(C)c1` here?
Answer: 12.1 µM (active)

Question: For `O=C(O)C(F)(F)OC(F)(F)C(F)(F)OC(F)(F)C(F)(F)OC(F)(F)C(F)(F)C(F)(F)C(F)(F)F`, which AC50 [1] is on record?
Answer: 119 µM (active)

Question: Which outcome [1] does the source give for `CCCCN(C)C` here?
Answer: inactive

Question: For `CNNCc1ccc(C(=O)NC(C)C)cc1`, which outcome [1] is on record?
Answer: inactive

Question: With `CN(CCO)S(=O)(=O)C(F)(F)C(F)(F)C(F)(F)C(F)(F)C(F)(F)C(F)(F)C(F)(F)C(F)(F)F` as the compound, how does the outcome [1] read?
Answer: inactive

Question: For `CCC(C)c1nccnc1OC` (stereo not drawn), which outcome [1] is on record?
Answer: inactive

Question: Which AC50 [1] does the source give for `OCCN1CN(CCO)CN(CCO)C1` here?
Answer: 81.8 µM (active)

Question: Which AC50 [1] does the source give for `O=C(CC(=O)C(F)(F)C(F)(F)C(F)(F)F)c1cccs1` here?
Answer: 113 µM (active)

Question: Which AC50 [1] does the source give for `O=C1C=CC(=O)N1c1cccc(N2C(=O)C=CC2=O)c1` here?
Answer: 23.6 µM (active)

Question: For `C=CCOCC(CO)(CO)CO`, which outcome [1] is on record?
Answer: inactive

Question: With `NCCN` as the compound, how does the outcome [1] read?
Answer: inactive

Question: For `CCOC(OCC)C(=O)c1ccccc1`, which outcome [1] is on record?
Answer: inactive

Question: Which outcome [1] does the source give for `COCN(COC)c1nc(N(COC)COC)nc(N(COC)COC)n1` here?
Answer: inactive

Question: Which AC50 [1] does the source give for `Cc1cc(C(C)(C)C)c(O)c(C(C)(C)C)c1` here?
Answer: 79.4 µM (active)

Question: For `C/C=C/C(=O)C1=C(C)CCCC1(C)C`, which outcome [1] is on record?
Answer: inactive

Question: Which AC50 [1] does the source give for `N=C(N)c1ccc(OCCCCCOc2ccc(C(=N)N)cc2)cc1` here?
Answer: 63.5 µM (active)

Question: For `Clc1ccc2c(Cl)ccnc2c1`, which outcome [1] is on record?
Answer: inactive
